These results are taken from PubChem BioAssay (EPA / NIEHS).

Read-out in test [1]: Interleukin-8 (IL8), CXCL8 (gene 3576)
Nature of the test: BSK_3C_IL8: BioMAP Diversity Plus: 3C Assay for Interleukin-8 (IL8) Biomarker Activity (AID 2283020). As to conditions: primary human endothelial cells (HUVEC); actives raise or lower the signal. The method in brief: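 Primary human umbilical vein endothelial cells were dosed for 24 h. IL-8 was quantified by ELISA and fitted bidirectionally against DMSO. Cytotoxicity was assessed in parallel cultures by SRB staining at 560 nm.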

Read-out in test [2]: Monokine induced gamma interferon (MIG), CXCL9 (gene 4283)
Nature of the test: BSK_3C_MIG: BioMAP Diversity Plus: 3C Assay for Monokine induced gamma interferon (MIG) Biomarker Activity (AID 2283021).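 As to AC50: MIG protein level measured by immunoassay in the treated endothelial cultures.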 As to conditions: primary human endothelial cells (HUVEC); actives raise or lower the signal. An outline of the steps:
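HUVEC primary endothelial cultures dosed with chemical; MIG quantified by ELISA at 24 h. Data fitted bidirectionally against DMSO control, with parallel SRB total-protein staining for cytotoxicity.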

Test [3] is described as follows: BSK_3C_SRB: Viability Assessment in the BioMAP Diversity Plus: 3C Assay (AID 2283023).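 Also: fitted both ways against DMSO so a hit may be signal rise or drop.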 As to conditions: primary human endothelial cells (HUVEC). The method in brief: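 Cytotoxicity readout in parallel HUVEC 3C cultures: after 24 h compound exposure, cells fixed with 10% TCA, stained with 0.1% SRB and read at 560 nm. Gain or loss relative to DMSO fitted.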
Read-out in test [4]: Matrix Metallopeptidase 1 (MMP1), MMP1 (gene 4312)
Nature of the test: BSK_BE3C_MMP1: BioMAP Diversity Plus: BE3C Assay for Matrix Metallopeptidase 1 (MMP1) Biomarker Activity (AID 2283024). As to conditions: primary human bronchial epithelial cells; actives raise or lower the signal. The method in brief: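 Human primary bronchial epithelial cells (BE3C system) dosed for 24 h; MMP-1 quantified by ELISA. Bidirectional fit against DMSO; cytotoxicity tracked in parallel cultures by SRB total-protein staining.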

Test [5] is described as follows: BSK_3C_Vis: BioMAP Diversity Plus: 3C Assay for Morphology Visualization (AID 2283025).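 Also: fitted both ways so gain or loss versus DMSO counts.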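 As to AC50: light microscopy image of cell morphology used as background control.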 The settings on record: primary human endothelial cells (HUVEC). An outline of the steps: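 Human umbilical vein endothelial cell morphology was inspected by light microscopy 24 h after chemical dosing; scored bidirectionally relative to DMSO.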
Read-out in test [6]: Pselectin, SELP (gene 6403)
Nature of the test: BSK_4H_Pselectin: BioMAP Diversity Plus: 4H Assay for Pselectin Biomarker Activity (AID 2283026). As to conditions: primary human endothelial cells (HUVEC); actives raise or lower the signal. The method in brief:
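Primary human umbilical vein endothelial cells were treated 24 h, and cell-surface P-selectin was then quantified by ELISA. Bidirectional fit versus DMSO; cytotoxicity checked in parallel cultures by SRB total-protein staining.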

Test [7] can be described thus: BSK_4H_SRB: Viability Assessment in the BioMAP Diversity Plus: 4H Assay (AID 2283027).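 Also: cells exposed to compound for 24 h before staining.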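 As to AC50: curves fitted both ways versus DMSO so AC50 may be loss or gain.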 As to conditions: primary human endothelial cells (HUVEC). An outline of the steps: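 Human umbilical vein endothelial cells were dosed with chemical and, after 24 h, fixed with 10% TCA, stained with 0.1% sulforhodamine B, and read at 560 nm to give total protein as a cytotoxicity measure. Bidirectional fitting relative to DMSO control.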

Test [8] is described as follows: BSK_BE3C_SRB: Viability Assessment in the BioMAP Diversity Plus: BE3C Assay (AID 2283028).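 As to AC50: fitted both ways so AC50 may mark signal gain or loss versus DMSO.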 As to conditions: primary human bronchial epithelial cells. The method in brief: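 Cytotoxicity read-out: SRB (0.1%) staining of TCA-fixed (10%) human lung bronchial epithelial cells, absorbance 560 nm, 24 h post-dosing. Curves fitted both directions relative to DMSO.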
Read-out in test [9]: Thrombomodulin, THBD (gene 7056)
Nature of the test: BSK_3C_Thrombomodulin: BioMAP Diversity Plus: 3C Assay for Thrombomodulin Biomarker Activity (AID 2283029). As to conditions: primary human endothelial cells (HUVEC); actives raise or lower the signal. The method in brief:
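Human umbilical vein endothelial cells were exposed to chemicals for 24 h; cell-surface thrombomodulin quantified by ELISA, with bidirectional fitting against DMSO baseline.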

For test [10], the target named is human Vitamin D Receptor (VDR), VDR (gene 7421) (UniProt P11473). Nature of the test: ATG_VDR_TRANS: Attagene TRANS-FACTORIAL HepG2 Assay for human Vitamin D Receptor (VDR) (AID 2283022; active = hit-call score of the fitted dose curve at least 0.9, where 1 is the maximum). The method in brief:
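Transactivation by an exogenous VDR-Gal4 chimera in transiently transfected HepG2 cells was measured as reporter transcript level 24 hours after chemical treatment. RT-PCR products were analysed by capillary electrophoresis and fitted in the positive direction relative to DMSO.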

“And” between values parts separate entries of the source, which are not always exact repeats. Equal entries are not always repeated. Inconclusive results are not listed. Some structures have more than one record in an assay (separate samples or runs), and their calls can disagree. The source made the active and inactive calls. The calls were made as follows, unless noted: active = hit-call score of the fitted dose curve at least 0.9, where 1 is the maximum; inactive = score below 0.9.

Chain of human Vitamin D Receptor (VDR), VDR (gene 7421) (P11473 whole entry, looked up, the tested form may be a part): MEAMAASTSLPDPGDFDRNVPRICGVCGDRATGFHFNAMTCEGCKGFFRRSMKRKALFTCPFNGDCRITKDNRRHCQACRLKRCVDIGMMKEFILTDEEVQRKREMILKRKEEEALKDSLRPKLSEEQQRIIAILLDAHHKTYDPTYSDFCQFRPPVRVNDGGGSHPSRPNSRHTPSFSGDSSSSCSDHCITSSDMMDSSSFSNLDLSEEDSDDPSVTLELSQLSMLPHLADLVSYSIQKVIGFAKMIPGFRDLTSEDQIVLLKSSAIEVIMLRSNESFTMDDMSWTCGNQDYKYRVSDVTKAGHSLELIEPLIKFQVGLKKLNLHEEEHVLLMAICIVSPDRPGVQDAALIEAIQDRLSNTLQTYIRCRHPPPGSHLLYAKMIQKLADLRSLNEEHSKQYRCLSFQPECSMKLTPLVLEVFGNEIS

`CCCCCCCOC(=O)c1ccccc1C(=O)OCCCCCCC`: the result in test [1], in test [2], in test [3], in test [4], in test [5] and in test [6] was inactive. Further, the outcome in [7], in test [8] and in test [9] was inactive.
What is called AC50 is the concentration giving half of the maximal activity seen. As to `O[Si](c1ccccc1)(c1ccccc1)c1ccccc1`, the result in test [1], in test [2], in test [10], in test [4], in test [8] and in test [9] was inactive. Further, the AC50 is 37.4 µM (active) in test [5], 26.8 µM (active) in [6] and 13.8 µM (active) in [7].
Take `NC(=O)C(F)(F)C(F)(F)C(F)(F)C(F)(F)F`: the outcome in [1], in [2], in [10], in test [4], in test [6] and in test [7] was inactive. For the same compound, the outcome in test [8] and in test [9] was inactive. Further, in test [9], the AC50 was 38.8 µM (active).
For the compound `OCC(F)(F)C(F)(F)C(F)(F)C(F)F`, the result in test [1], in [2], in test [10], in test [4], in test [6] and in test [7] was inactive. In addition, the outcome in test [8] and in test [9] was inactive.
As for `CCc1ccc(C(c2ccc(CC)cc2)C(Cl)Cl)cc1`, the AC50 in [1] was 11.6 µM (active); in test [4] it was 7.64 µM (active); in test [5], 13 µM (active); in test [7] it was 15 µM (active). Further, the outcome in [2], in test [10], in test [6], in test [8] and in [9] was inactive.
Turning to `COC(=O)CCC(F)(F)C(F)(F)C(F)(F)C(F)(F)F`, the result in [1], in test [2], in [10], in test [4], in test [6] and in test [7] was inactive. In addition, the outcome in test [8] and in test [9] was inactive.
Regarding `FC(F)(I)C(F)(F)C(F)(F)C(F)(F)I`, the AC50 in test [1] was 46.1 µM (active) and 53.1 µM (active) and 53.3 µM (active); in test [2], 52.8 µM (active) and 46.1 µM (active) and 55.3 µM (active); in [3], 55 µM (active) and 51 µM (active) and 51.9 µM (active); in [4] it was 44 µM (active) and 50.6 µM (active) and 22.7 µM (active); in [6], 47.9 µM (active) and 30 µM (active) and 44.7 µM (active); in test [7], 56.2 µM (active) and 42.7 µM (active) and 50.5 µM (active). In [8], the AC50 is 50.1 µM (active) and 43.1 µM (active) and 44.2 µM (active). The result in test [9] was inactive.
On to `CCCCCCCCCCCCCCCC[N+](C)(C)Cc1ccccc1`, for which the AC50 is 7.59 µM (active) in [1]; 4.12 µM (active) in test [2]; 9.34 µM (active) in [4]; 2.96 µM (active) in test [5]; 4.62 µM (active) in test [6]; 5.09 µM (active) in test [7]. Besides, the values for the AC50 in test [8] and in [9] were 5.04 µM (active) and 5.17 µM (active), respectively. The compound was classed as inactive in [10].
For `OCC(F)(F)C(F)(F)C(F)(F)C(F)(F)C(F)(F)C(F)F`, the result in test [1], in [2], in test [10], in [4], in [6] and in test [7] was inactive. Also, the outcome in test [8] and in test [9] was inactive.
Regarding `FC(F)(F)C(F)(F)C(F)(F)N(C(F)(F)C(F)(F)C(F)(F)F)C(F)(F)C(F)(F)C(F)(F)F`, the result in test [1], in [2], in test [10], in test [4], in test [6] and in [7] was inactive. The result in [8] and in [9] was inactive.
With `FC(F)(F)C(F)(F)C(F)(F)C(F)(F)C(F)(F)C(F)(F)CC1CO1` (configuration not stated), the outcome in test [1], in [2], in test [3], in test [4], in [6] and in test [7] was inactive. Also, the result in [8] and in test [9] was inactive.
Take `OCC(F)(F)C(F)(F)C(F)(F)C(F)(F)C(F)(F)C(F)(F)F`: the result in [1], in test [2], in test [10], in [4], in test [6] and in test [7] was inactive. The result in test [8] and in [9] was inactive. For the same compound, the AC50 in test [6] is 43.6 µM (active).
Consider `FC(F)(F)C(F)(F)C(F)(F)C(F)(F)C(F)(F)C(F)(F)C(F)(F)C(F)(F)CCS`, for which the outcome in test [1], in test [2], in test [10], in test [4], in test [6] and in [7] was inactive. For the same compound, the result in test [8] and in test [9] was inactive.
As for `FC(F)(F)C(F)(F)C(F)(F)C(F)(F)C(F)(F)C(F)(F)CCS`, the result in [1], in test [2], in [10], in [4], in test [6] and in test [7] was inactive. For the same compound, the result in test [8] and in [9] was inactive.
On to `C=CC(=O)OCC(F)(F)C(F)(F)C(F)(F)C(F)(F)C(F)(F)C(F)(F)C(F)(F)F`, for which the result in [1], in [2], in [10], in test [4], in test [6] and in [7] was inactive. The result in test [8] and in [9] was inactive.
Regarding `Cc1ccc(S(=O)(=O)OCC(F)(F)C(F)(F)C(F)(F)C(F)(F)C(F)(F)C(F)F)cc1`, the result in [1], in test [2], in test [10], in test [4], in test [6] and in [7] was inactive. The result in test [8] and in [9] was inactive. In [4], the AC50 was 18.2 µM (active).
In the case of `FC(F)(F)C(F)(F)C(F)(F)CI`, the result in [1], in test [2], in test [10], in test [4], in [6] and in test [7] was inactive. Besides, the outcome in [8] and in test [9] was inactive.
Regarding `O=C(O)C(F)(F)C(F)(F)C(F)(F)C(F)(F)F`, the result in test [1], in [2], in [10], in [4], in [6] and in test [7] was inactive. In addition, the result in test [8] and in test [9] was inactive. Further, in test [9], the AC50 was 31.2 µM (active).
